Assay results published in PubChem BioAssay (NCI).
Compounds without any hit were thinned out: in the full panel of roughly 83,000, 20% have a hit.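 The test compound was applied at a single concentration to cells in 96-well plates for 48 hours, and percent growth was recorded.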 Values without a mark were called inactive. Calls of active or inactive are those of the source. How the source made its calls: active means growth percent below 10; inactive means the rest.

test system: HL-60(TB) leukemia; assay: NCI-60 one-dose screen, 48 h (100 = growth as untreated, 0 = no growth, -100 = all killed); conditions: 10 µM unless noted

SMILES | growth
S=c1[nH]nc(CSc2ncnc3c2c(-c2ccccc2)cn3-c2ccc(Cl)cc2)o1 | 101%
Cc1c2cnccc2c(C)c2c1oc1ccccc12 | 61.8%
Cn1cc(-c2nonc2-c2cn(C)c3ccc(Br)cc23)c2ccccc21 | -18.9% (active)
Brc1ccc2[nH]cc(-c3cncn3CCc3ccccc3)c2c1 | 39.3%
COc1ccc(Cn2nc3c(c2-c2cc(OC)c(OC)c(OC)c2)-c2oncc2CC3)cc1 | 54.4%
O=C1/C(=N/O)CCc2ccccc21 | 59.1%
COc1cc(NC(N)=NCC(C)(C)COc2ccc(C(F)(F)F)cc2)cnc1C#N | 24.7%
CCCCCCCCCN(CCCCCCCCC)C(C)C(=O)c1ccc2cc(Br)c3ccccc3c2c1 (stereo not given) | 102%
CCCCc1c(CCC)c(=N)c2ccccc2n1C | 77%
COc1ccc(C(=O)/C=C/c2ccc(C)cc2)cc1S(N)(=O)=O | 56.2%
Clc1ccc(OCc2nc(-c3ccccc3)n[nH]2)c(Cl)c1 | 94.9%
CN1C(=O)C(C2=NNC(c3ccccc3C(=O)O)C2)C(=O)N(C)C1=O (stereo not given) | 95.5%
CC(=O)n1cc(/C=C2\N=C(c3ccc(Cl)cc3)N(c3ccc(S(=O)(=O)Nc4nccs4)cc3)C2=O)c2ccccc21 | 73.3%
COc1ccc(C2=NN(c3nc(-c4ccc(OC)cc4)c(C#N)c(=O)n3C)C(=O)CC2)cc1 | 99.5%
COc1cccc(NC(=O)Cn2cc3c(=O)oc4ccccc4c3n2)c1 | 107%
CCN(CC)c1ccc(/C=N/NC(=O)c2ccccc2Nc2ccnc(C(F)(F)F)c2)c(O)c1 | 60%
COc1cc2oc(-c3ccc(O)cc3)cc(=O)c2c(O)c1-c1c(OC)cc(O)c2c(=O)cc(-c3ccc(O)cc3)oc12 | 0.122% (active)
C=C(C)[C@@H]1CC[C@]2(COCCC#N)CC[C@]3(C)[C@H](CC[C@@H]4[C@@](C)(CCCNCCC#N)[C@H](C(=C)C)CC[C@]43C)[C@@H]12 | -16.2% [100 µM] (active)
O=C1c2ccccc2-c2nnc(-c3ccc(Br)cc3)cc21 | 0.71% (active)
[O-][n+]1c2ccccc2[n+]([O-])c2c3ccccc3[nH]c21 | 100%

SMILES | growth
CCCC[N+]1(C)CCN=C1Cc1ccccc1 (stereo not given) | 88.9%
O=[N+]([O-])c1ccc(C2CC(c3ccccc3)=Nc3ccccc3S2)cc1 (stereo not given) | 36.1%
O=C(NCc1ccc(Cn2c(=O)sn(-c3ccc(Cl)cc3)c2=O)cc1)OCc1ccc2c(Cl)cc(Cl)c(O)c2n1 | 56.3%
CC1(C)[C@@H](NOCCCN)CC[C@]2(C)[C@H]3C(=O)C=C4[C@@H]5C[C@](C)(C(=O)O)CC[C@]5(C)CC[C@@]4(C)[C@]3(C)CC[C@@H]12 | -31.3% [100 µM] (active)
CC(=O)O[C@H]1CC[C@]2(C)[C@H]3CC=C4[C@@H]5CC(C)(C)CC[C@]5(C(=O)NCCNCCNCCN)CC[C@@]4(C)[C@]3(C)CC[C@H]2C1(C)C | -42.8% (active)
N#C/C(=C\c1ccc2c(c1)OCO2)n1nnc2ccccc21 | -10.9% (active)
COc1ccc(C2=NN(C(C)=O)C(c3c(C)nn(-c4ccccc4)c3N3CCOCC3)C2)cc1 (stereo not given) | 101%
C[C@]12CCc3nc(Nc4ccc(O)cc4)sc3C1=CC[C@@H]1[C@@H]2CC[C@]2(C)/C(=N/NC(N)=S)CC[C@@H]12 | -4.61% (active)
CCCCCCCCCCC[C@@H](C[C@H]1OC(=O)[C@H]1CCCCCC)OC(=O)[C@@H](CC(C)C)NC=O | -3.28% (active)
CC1(C)CC[C@]23CC[C@]4(C)[C@H](CC[C@@H]5[C@@]6(C)C/C(=C/c7ccncc7)C(=O)C(C)(C)[C@@H]6CC[C@]54C)[C@H]2[C@H]1OC3=O | 43% [100 µM]
Cc1ccnc2nc(C(=O)OCC(=O)Nc3ccc(-c4ccccc4)cc3)nn12 | 72.8%
O=C1CCC/C=C\C[C@H]2C=C(Cl)C(=O)/C2=C/C[C@H](CCCCC(F)(F)F)OC(=O)CCC/C=C\C[C@H]2C=C(Cl)C(=O)/C2=C/C[C@H](CCCCC(F)(F)F)O1 | -16.5% [7.5 µM] (active)
CCCCC[C@H](O)C/C=C1/C(=O)C=C[C@@H]1C/C=C\CCCC(=O)OC | 25.1%
FC(F)(F)c1cc(-c2nnc3n2N=C(N2CCCC2)CS3)cc(C(F)(F)F)c1 | 113%
Cc1c(C2=CCCCC2)c2ccccn2c1C(=O)c1cccc(S(=O)(=O)N2CCOCC2)c1 | 132%
Clc1ccc(C2CC(c3cccc(Nc4ccncc4)c3)=NN2c2cc(Cl)cc(Cl)c2)cc1 (stereo not given) | 24.8%
COc1cc(C2CC(c3ccc(Nc4ccnc5cc(Cl)ccc45)cc3)=NN2C=O)cc(OC)c1OC (stereo not given) | 19.7%
CCOC(=O)c1ccc2c(c1)ncn2-c1ccc(NC(=O)Nc2cccc(C)c2)cc1 | 78.3%
Cn1cc(-c2nn3cc(-c4cccs4)nc3s2)c2cc(F)ccc21 | 3.45% (active)
Cc1ccc(C(CC(=O)O)c2c(C)[nH][nH]c2=O)cc1 (stereo not given) | 98.8%
